Test results taken from PubChem BioAssay AID1159580 (chemical genetic matrix, 2015).
Where “and” joins values, the source holds several entries; their conditions need not be identical. Identical values can stand only once. Screen size: about 5,500 compounds; about 2,000 (36%) were called active. Inconclusive results (about 18%) are left out. Cut-off read from the data, not from the text of the source: active = normalized growth mostly below about 0.91 (no sharp cut-off); inconclusive = no clear call, values can overlap the other calls; inactive = mostly above about 0.92. Some of the results follow.

Test: chemical genetic growth profiling, strain panel (AID 1159580);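 note: tested at 20 µM; growth read once vehicle control cultures reached saturation at 30 °C; 1 = growth at the plate median or of vehicle wells; lower values mean less growth of the strain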
Settings: S. cerevisiae deletion strains, growth OD

Measured: normalized growth

O=[N+]([O-])c1ccc2c(c1)NC(c1ccc([N+](=O)[O-])s1)O2 (stereo unspecified)
active: locus YAL013W, strain DEP1, stronger effect = lower value 0.0563 | locus YBR229C, strain ROT2, stronger effect = lower value 0.0525 | locus YCL061C, strain MRC1, stronger effect = lower value 0.0508 | locus YDL101C, strain DUN1, stronger effect = lower value 0.0673 | locus YDL134C, strain PPH21, stronger effect = lower value 0.0453 | locus YDR150W, strain NUM1, stronger effect = lower value 0.0493 | locus YEL061C, strain CIN8, stronger effect = lower value 0.049 | locus YGR052W, strain FMP48, stronger effect = lower value 0.104 | locus YGR078C, strain PAC10, stronger effect = lower value 0.0481 | locus YGR229C, strain SMI1, stronger effect = lower value 0.0516 | locus YHR030C, strain SLT2, stronger effect = lower value 0.0641 and 0.114 | locus YHR079C, strain IRE1, stronger effect = lower value 0.11 | locus YHR082C, strain KSP1, stronger effect = lower value 0.106 | locus YHR087W, strain rtc3, stronger effect = lower value 0.0539 | locus YJL095W, strain BCK1, stronger effect = lower value 0.1 | locus YJL187C, strain SWE1, stronger effect = lower value 0.0478 | locus YJR043C, strain POL32, stronger effect = lower value 0.0509 | locus YJR066W, strain TOR1, stronger effect = lower value 0.1 | locus YJR075W, strain HOC1, stronger effect = lower value 0.0918 | locus YKL171W, strain NNK1, stronger effect = lower value 0.387 | locus YKL203C, strain TOR2, stronger effect = lower value 0.0984 | locus YLR039C, strain RIC1, stronger effect = lower value 0.0606 | locus YLR058C, strain SHM2 (second series), stronger effect = lower value 0.0478 | locus YLR085C, strain ARP6, stronger effect = lower value 0.0638 | locus YLR113W, strain HOG1, stronger effect = lower value 0.187 | locus YLR262C, strain YPT6, stronger effect = lower value 0.0626 | locus YML094W, strain GIM5, stronger effect = lower value 0.0601 | locus YMR219W, strain ESC1, stronger effect = lower value 0.0484 | locus YMR263W, strain SAP30, stronger effect = lower value 0.0575 | locus YNL153C, strain GIM3, stronger effect = lower value 0.0476 | locus YNL183C, strain NPR1, stronger effect = lower value 0.108 | locus YNL207W, strain RIO2, stronger effect = lower value 0.107 | locus YNL298W, strain CLA4 (second series), stronger effect = lower value 0.0735 | locus YNL322C, strain KRE1, stronger effect = lower value 0.0534 | locus YNR030W, strain Alg12, stronger effect = lower value 0.063 | locus YOR119C, strain RIO1, stronger effect = lower value 0.0996 | locus YOR231W, strain MKK1, stronger effect = lower value 0.101 | locus YPL055C, strain LGE1, stronger effect = lower value 0.0657 | locus YPL241C, strain CIN2, stronger effect = lower value 0.0629 | locus YPL256C, strain CLN2, stronger effect = lower value 0.17 | locus YPR135W, strain CTF4, stronger effect = lower value 0.149
